Measurements: PubChem BioAssay AID489042 (NMMLSC, 2010)
Active and inactive are the calls of the source. Rule as the data show it: active = inhibition score above about 11; inactive = the rest.

Assay: S. cerevisiae short- and long-term growth effects – BY4741, OD595, 24 h, dose response (AID 489042)
Settings: flow cytometer event count, 7 d (AID 449753), active compounds read high

Row | Compound | inhibition score
1 | COc1ccc2nc3ccccc3nc2c1 | 0 (inactive)
2 | c1ccc2[nH]c3cc4ncnc4cc3nc2c1 | 0 (inactive)
3 | Cc1cc2nc3ccc(N(C)C)cc3nc2cc1N | 0 (inactive)
4 | [O-][n+]1c2ccccc2[n+]([O-])c2cc(O)ccc21 | 0 (inactive)
5 | FC(F)(F)c1nc2cc3nc4ccccc4[nH]c3cc2n1 | 0 (inactive)
6 | C=CCSc1nnc(-c2ccc([N+](=O)[O-])cc2)o1 | 0 (inactive)
7 | CC(C)OC(=O)CSc1nnc(-c2ccc(Cl)cc2Cl)o1 | 0 (inactive)
8 | CCN(CC)C(=O)CSc1nnc(-c2cccc(OC)c2)o1 | 0 (inactive)
9 | CC(=O)[C@@]1(O)CCC2C3CC[C@H]4C[C@@H](O)CC[C@]4(C)C3CC[C@@]21C (stereo not given in full) | 0 (inactive)
10 | COc1ccc2nc3cccc(OC)c3nc2c1 | 0 (inactive)
11 | O=C(/C=C/c1cccs1)NC(=S)NNC(=O)Cc1cccs1 | 11 (active)
12 | CSc1nnc2c3cc(F)ccc3n(C)c2n1 | 0 (inactive)
13 | COc1cccc2nc3cc(C)c(C)cc3nc12 | 0 (inactive)
14 | C[C@@]12C(=O)OC(=O)[C@]1(C)C1CCC2O1 | 11 (active)
15 | CC(=O)Nc1ccc2nc3ccccc3nc2c1 | 0 (inactive)
16 | CNC(=O)c1cccc2nc3ccccc3nc12 | 0 (inactive)
17 | N#CC(c1nc2ccccc2nc1N1CCCC1)S(=O)(=O)c1ccccc1 (stereo not given) | 0 (inactive)
18 | c1ccc2nc3ccccc3nc2c1 | 0 (inactive)
19 | O=C(Nc1ccc2nc3ccccc3nc2c1)c1ccccc1 | 0 (inactive)
20 | O=C(CN1CCN(c2ccccn2)CC1)Nc1ccccc1F | 0 (inactive)
